What all share (assay): DAPPL (digital affinity profiling via proximity ligation, sequencing); 10 mM Tris-HCl pH 7.5, 50 mM NaCl, 1 mM DTT, 4% glycerol, room temperature, 30 min; GST-TFs on glutathione beads, 16-mer random dsDNA library, 0.1% formaldehyde crosslink after washing; high values mean tight binding
Common to all, as to conditions: protein: recombinant; tags: N-terminal GST; dsDNA, one strand shown

One test has as its target T1, FLI1 (Homo sapiens, UniProt Q01543 1-452).
T1 sequence: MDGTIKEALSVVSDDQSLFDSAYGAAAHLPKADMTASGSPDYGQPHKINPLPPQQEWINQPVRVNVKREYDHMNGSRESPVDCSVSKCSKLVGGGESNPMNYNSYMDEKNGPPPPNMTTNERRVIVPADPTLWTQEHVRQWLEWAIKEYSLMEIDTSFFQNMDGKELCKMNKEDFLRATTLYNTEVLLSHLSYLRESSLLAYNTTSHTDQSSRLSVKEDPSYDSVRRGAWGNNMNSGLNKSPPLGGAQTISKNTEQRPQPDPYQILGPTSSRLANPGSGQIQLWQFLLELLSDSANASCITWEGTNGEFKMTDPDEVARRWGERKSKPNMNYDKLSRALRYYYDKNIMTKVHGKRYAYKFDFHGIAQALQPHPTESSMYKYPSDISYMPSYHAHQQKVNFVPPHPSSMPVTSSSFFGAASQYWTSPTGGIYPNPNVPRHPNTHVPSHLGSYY
The method, boiled down: (§1)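 Human transcription factors fused to GST were expressed in yeast, captured on glutathione beads, given DNA barcodes and pooled with a GST-only negative control. Pools were incubated with 200 nmole of a 16-mer random double-stranded DNA library in Tris/NaCl/DTT/glycerol buffer at room temperature for 30 min. They were then washed, crosslinked with 0.1% formaldehyde, proximity-ligated (BsaI/T4 ligase, 1 h, 37 °C), PCR-amplified and sequenced on an Illumina NextSeq500. Binding signal is each 6-mer's read frequency for a factor divided by its frequency for the GST control.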

For another test, the target named is T2, ELK1 (Homo sapiens, UniProt P19419 1-428).
T2 sequence: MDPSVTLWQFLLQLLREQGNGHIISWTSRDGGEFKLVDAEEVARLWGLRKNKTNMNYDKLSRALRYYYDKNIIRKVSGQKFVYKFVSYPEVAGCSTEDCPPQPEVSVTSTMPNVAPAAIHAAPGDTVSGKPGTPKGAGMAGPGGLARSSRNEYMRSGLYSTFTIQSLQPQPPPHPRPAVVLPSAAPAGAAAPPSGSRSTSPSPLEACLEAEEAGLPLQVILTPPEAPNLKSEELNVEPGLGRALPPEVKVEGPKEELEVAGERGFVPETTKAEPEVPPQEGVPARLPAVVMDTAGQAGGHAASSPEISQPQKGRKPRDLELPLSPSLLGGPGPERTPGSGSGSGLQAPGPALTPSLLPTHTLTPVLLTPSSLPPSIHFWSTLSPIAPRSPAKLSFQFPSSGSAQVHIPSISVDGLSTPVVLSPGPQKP
The method, boiled down:
as §1

Another test has as its target T3, GABPA (Homo sapiens, UniProt Q06546 1-454).
T3 sequence: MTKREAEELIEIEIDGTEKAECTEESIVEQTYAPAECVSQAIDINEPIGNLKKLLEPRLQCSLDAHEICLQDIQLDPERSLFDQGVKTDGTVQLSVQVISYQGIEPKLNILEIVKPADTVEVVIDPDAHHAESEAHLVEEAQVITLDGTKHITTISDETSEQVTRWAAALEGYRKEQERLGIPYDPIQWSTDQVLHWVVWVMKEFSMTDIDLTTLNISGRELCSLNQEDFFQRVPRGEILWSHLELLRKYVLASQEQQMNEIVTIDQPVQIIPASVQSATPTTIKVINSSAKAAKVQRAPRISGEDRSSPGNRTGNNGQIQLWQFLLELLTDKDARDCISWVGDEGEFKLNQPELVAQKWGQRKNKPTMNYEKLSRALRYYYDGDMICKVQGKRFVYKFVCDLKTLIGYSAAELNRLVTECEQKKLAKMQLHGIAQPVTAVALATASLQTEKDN
Summed up:
as §1

The target of another test is T4, ERG (Homo sapiens, UniProt P11308 1-479).
T4 sequence: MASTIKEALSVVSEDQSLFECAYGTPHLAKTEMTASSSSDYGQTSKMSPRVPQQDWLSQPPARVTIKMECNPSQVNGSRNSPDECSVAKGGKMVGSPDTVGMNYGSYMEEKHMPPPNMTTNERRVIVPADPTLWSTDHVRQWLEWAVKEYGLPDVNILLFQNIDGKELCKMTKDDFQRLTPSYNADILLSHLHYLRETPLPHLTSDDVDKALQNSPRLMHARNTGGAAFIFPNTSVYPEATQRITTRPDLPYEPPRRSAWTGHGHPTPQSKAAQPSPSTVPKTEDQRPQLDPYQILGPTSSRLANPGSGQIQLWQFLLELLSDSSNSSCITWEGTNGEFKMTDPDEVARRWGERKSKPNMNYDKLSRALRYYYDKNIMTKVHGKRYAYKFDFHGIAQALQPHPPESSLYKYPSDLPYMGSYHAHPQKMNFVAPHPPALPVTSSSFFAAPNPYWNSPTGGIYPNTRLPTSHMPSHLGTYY
Summed up: as §1

Another test concerns the target ELF1 (Homo sapiens, UniProt P32519 1-619). The method, boiled down:
as §1

The next test has as its target T5, EHF (Homo sapiens, UniProt Q9NZC4 1-300).
T5 sequence: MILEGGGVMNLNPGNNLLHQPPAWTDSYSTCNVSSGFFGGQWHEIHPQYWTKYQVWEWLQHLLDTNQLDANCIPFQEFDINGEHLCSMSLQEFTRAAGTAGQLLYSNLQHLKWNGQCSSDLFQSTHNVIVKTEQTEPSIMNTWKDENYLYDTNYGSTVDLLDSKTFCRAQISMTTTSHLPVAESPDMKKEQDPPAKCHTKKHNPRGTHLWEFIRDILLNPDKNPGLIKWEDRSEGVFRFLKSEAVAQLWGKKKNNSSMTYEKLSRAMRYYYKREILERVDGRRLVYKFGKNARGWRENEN
The method, boiled down:
as §1

For a further test, the target named is SPI1 (Homo sapiens, UniProt P17947 1-270). Summed up:
as §1

The target in the next test is SPIB (Homo sapiens, UniProt Q01892 1-262). Summed up:
as §1

The next test deals with T6, ELK3 (Homo sapiens, UniProt P41970 1-407).
T6 sequence: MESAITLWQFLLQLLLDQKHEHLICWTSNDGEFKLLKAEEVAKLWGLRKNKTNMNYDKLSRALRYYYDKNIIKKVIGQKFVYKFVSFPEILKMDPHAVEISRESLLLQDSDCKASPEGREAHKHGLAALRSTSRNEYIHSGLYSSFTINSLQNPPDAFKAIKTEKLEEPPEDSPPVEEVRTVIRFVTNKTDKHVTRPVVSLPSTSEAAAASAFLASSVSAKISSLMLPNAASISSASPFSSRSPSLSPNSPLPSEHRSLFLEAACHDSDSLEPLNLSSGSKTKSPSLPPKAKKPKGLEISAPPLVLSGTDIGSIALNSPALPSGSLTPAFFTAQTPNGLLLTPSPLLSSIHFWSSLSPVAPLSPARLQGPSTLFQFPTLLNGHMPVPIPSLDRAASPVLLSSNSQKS
Summed up:
as §1

Chain of ELF1 (P32519 whole entry): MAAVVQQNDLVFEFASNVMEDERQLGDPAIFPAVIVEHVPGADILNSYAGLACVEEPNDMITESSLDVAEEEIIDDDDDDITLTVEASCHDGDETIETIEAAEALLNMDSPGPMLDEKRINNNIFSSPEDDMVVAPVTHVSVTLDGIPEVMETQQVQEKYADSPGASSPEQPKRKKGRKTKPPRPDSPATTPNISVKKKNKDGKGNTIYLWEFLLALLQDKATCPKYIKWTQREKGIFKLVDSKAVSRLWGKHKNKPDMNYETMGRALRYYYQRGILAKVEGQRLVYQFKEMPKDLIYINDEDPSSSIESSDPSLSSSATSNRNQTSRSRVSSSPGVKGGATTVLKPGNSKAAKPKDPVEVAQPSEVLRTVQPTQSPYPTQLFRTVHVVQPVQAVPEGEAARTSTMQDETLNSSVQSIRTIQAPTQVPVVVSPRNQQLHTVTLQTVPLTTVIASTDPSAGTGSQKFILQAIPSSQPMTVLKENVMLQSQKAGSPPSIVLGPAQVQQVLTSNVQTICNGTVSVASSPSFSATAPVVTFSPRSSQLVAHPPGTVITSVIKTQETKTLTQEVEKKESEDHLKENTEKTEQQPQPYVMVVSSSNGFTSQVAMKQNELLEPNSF
Chain of SPIB (Q01892 whole entry): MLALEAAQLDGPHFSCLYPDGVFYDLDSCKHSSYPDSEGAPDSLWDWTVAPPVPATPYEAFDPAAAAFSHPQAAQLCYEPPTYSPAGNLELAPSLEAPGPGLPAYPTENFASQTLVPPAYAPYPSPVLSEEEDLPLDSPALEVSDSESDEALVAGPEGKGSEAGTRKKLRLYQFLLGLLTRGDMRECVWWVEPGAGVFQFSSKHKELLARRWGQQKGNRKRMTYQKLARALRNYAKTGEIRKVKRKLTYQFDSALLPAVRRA

For the sequence CCTCGC, the binding signal was 1.53 fold enrichment (6-mer frequency, TF over GST control) with FLI1; 1.54 fold enrichment (6-mer frequency, TF over GST control) with ELK1; 1.43 fold enrichment (6-mer frequency, TF over GST control) with GABPA; 1.5 fold enrichment (6-mer frequency, TF over GST control) in the test with ERG; 1.37 fold enrichment (6-mer frequency, TF over GST control) with ELF1; 1.42 fold enrichment (6-mer frequency, TF over GST control) with EHF. Besides, the binding signal with SPI1 was 1.39 fold enrichment (6-mer frequency, TF over GST control); with SPIB, 1.42 fold enrichment (6-mer frequency, TF over GST control); with ELK3, 1.26 fold enrichment (6-mer frequency, TF over GST control).

Consider ATGATT, for which the binding signal with FLI1 is 1.22 fold enrichment (6-mer frequency, TF over GST control); with ELK1 it was 1.25 fold enrichment (6-mer frequency, TF over GST control); with GABPA, 1.37 fold enrichment (6-mer frequency, TF over GST control); with ERG, 1.21 fold enrichment (6-mer frequency, TF over GST control); in the test with ELF1, 1.21 fold enrichment (6-mer frequency, TF over GST control); in the test with EHF it was 1.22 fold enrichment (6-mer frequency, TF over GST control). Besides, the binding signal was 1.17 fold enrichment (6-mer frequency, TF over GST control) with SPI1; 1.22 fold enrichment (6-mer frequency, TF over GST control) in the test with SPIB; 1.09 fold enrichment (6-mer frequency, TF over GST control) with ELK3.

Turning to CGGAAA, the binding signal is 1.89 fold enrichment (6-mer frequency, TF over GST control) with FLI1; 2.13 fold enrichment (6-mer frequency, TF over GST control) in the test with ELK1; 1.88 fold enrichment (6-mer frequency, TF over GST control) with GABPA; 2.63 fold enrichment (6-mer frequency, TF over GST control) in the test with ERG; 1.87 fold enrichment (6-mer frequency, TF over GST control) with ELF1; 2.31 fold enrichment (6-mer frequency, TF over GST control) with EHF. The binding signal was 1.89 fold enrichment (6-mer frequency, TF over GST control) in the test with SPI1; 2.22 fold enrichment (6-mer frequency, TF over GST control) in the test with SPIB; 2.28 fold enrichment (6-mer frequency, TF over GST control) in the test with ELK3.

Consider CACACG, for which the binding signal with FLI1 is 1.14 fold enrichment (6-mer frequency, TF over GST control); with ELK1, 1.11 fold enrichment (6-mer frequency, TF over GST control); with GABPA, 1.23 fold enrichment (6-mer frequency, TF over GST control); with ERG, 1.07 fold enrichment (6-mer frequency, TF over GST control); with ELF1 it was 1.21 fold enrichment (6-mer frequency, TF over GST control); in the test with EHF, 1.12 fold enrichment (6-mer frequency, TF over GST control). For the same sequence, the binding signal in the test with SPI1 is 1.08 fold enrichment (6-mer frequency, TF over GST control); with SPIB, 1.15 fold enrichment (6-mer frequency, TF over GST control); in the test with ELK3, 1.03 fold enrichment (6-mer frequency, TF over GST control).

With AACGTC, the binding signal with FLI1 was 1.07 fold enrichment (6-mer frequency, TF over GST control); with ELK1, 1.09 fold enrichment (6-mer frequency, TF over GST control); in the test with GABPA it was 1.1 fold enrichment (6-mer frequency, TF over GST control); in the test with ERG, 1.07 fold enrichment (6-mer frequency, TF over GST control); with ELF1 it was 1.05 fold enrichment (6-mer frequency, TF over GST control); with EHF it was 1.12 fold enrichment (6-mer frequency, TF over GST control). Also, the binding signal with SPI1 was 1.02 fold enrichment (6-mer frequency, TF over GST control); in the test with SPIB, 1.13 fold enrichment (6-mer frequency, TF over GST control); with ELK3, 1.24 fold enrichment (6-mer frequency, TF over GST control).

On to TCAACG, for which the binding signal is 1.12 fold enrichment (6-mer frequency, TF over GST control) with FLI1; 1.05 fold enrichment (6-mer frequency, TF over GST control) with ELK1; 1.09 fold enrichment (6-mer frequency, TF over GST control) in the test with GABPA; 1.08 fold enrichment (6-mer frequency, TF over GST control) with ERG; 1.14 fold enrichment (6-mer frequency, TF over GST control) in the test with ELF1; 1.06 fold enrichment (6-mer frequency, TF over GST control) with EHF. Further, the binding signal is 1 fold enrichment (6-mer frequency, TF over GST control) with SPI1; 1.12 fold enrichment (6-mer frequency, TF over GST control) with SPIB; 1.22 fold enrichment (6-mer frequency, TF over GST control) with ELK3.

Turning to GTTAAG, the binding signal with FLI1 is 1.04 fold enrichment (6-mer frequency, TF over GST control); with ELK1, 1.12 fold enrichment (6-mer frequency, TF over GST control); with GABPA, 1.07 fold enrichment (6-mer frequency, TF over GST control); with ERG, 1.05 fold enrichment (6-mer frequency, TF over GST control); in the test with ELF1, 1.04 fold enrichment (6-mer frequency, TF over GST control); with EHF it was 1.01 fold enrichment (6-mer frequency, TF over GST control). In addition, the binding signal is 1.01 fold enrichment (6-mer frequency, TF over GST control) in the test with SPI1; 1.02 fold enrichment (6-mer frequency, TF over GST control) with SPIB; 1.05 fold enrichment (6-mer frequency, TF over GST control) in the test with ELK3.

(Values after PMC7862700, “An all-to-all approach to the identification of sequence-specific readers for epigenetic DNA modifications on cytosine”.)
